High-throughput results from PubChem.
Compounds with a hit are over-represented: about 1.7% of the library has one in this group of screens.
Neddyl block – inhibitors of human cullin neddylation; AID 651699; inhibition, % at 25 µM; P61081+Q13564; actives 0.58% (n = 360,000); TR-FRET cullin neddylation, biochemical; in the data active means inhibition above about 36%
Target sequence (P61081 whole entry, looked up): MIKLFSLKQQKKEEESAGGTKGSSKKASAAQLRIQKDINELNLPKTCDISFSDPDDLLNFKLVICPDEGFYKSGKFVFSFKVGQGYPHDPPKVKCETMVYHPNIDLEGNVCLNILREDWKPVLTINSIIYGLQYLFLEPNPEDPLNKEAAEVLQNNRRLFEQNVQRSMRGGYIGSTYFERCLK
Target sequence (Q13564 whole entry, looked up): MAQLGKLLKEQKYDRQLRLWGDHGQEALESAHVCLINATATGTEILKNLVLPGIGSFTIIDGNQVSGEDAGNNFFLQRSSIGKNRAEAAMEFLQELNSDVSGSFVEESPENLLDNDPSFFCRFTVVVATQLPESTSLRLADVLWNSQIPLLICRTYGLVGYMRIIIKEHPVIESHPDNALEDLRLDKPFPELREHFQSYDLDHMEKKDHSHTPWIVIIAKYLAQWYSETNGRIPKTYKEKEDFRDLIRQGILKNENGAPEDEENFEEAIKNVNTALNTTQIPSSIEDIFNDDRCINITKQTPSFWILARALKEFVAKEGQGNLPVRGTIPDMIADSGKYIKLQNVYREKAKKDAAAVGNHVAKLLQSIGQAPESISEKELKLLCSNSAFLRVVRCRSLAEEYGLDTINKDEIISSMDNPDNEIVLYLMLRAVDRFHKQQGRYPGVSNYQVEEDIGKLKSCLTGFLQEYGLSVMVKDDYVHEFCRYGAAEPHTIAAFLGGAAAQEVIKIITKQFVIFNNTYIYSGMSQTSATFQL
SUMO1-SIM PPI – modulators of human SUMO1-mediated protein-protein interactions. inhibition, % at 20 µM. SUMO1 binding to a labelled peptide, TR-FRET, 1 h. actives 0.33% (n = 360,000); in the data active means inhibition above about 37%
Rin1 Abl inh – blocks binding of human Rin1 to Abl; inhibition, % at 7.35 µM; actives 0.4% (n = 360,000); P00519+Q13671; TR-FRET Rin1/Abl binding, biochemical; AID 588664; in the data active means inhibition above about 5%, passing the limit was not always enough
ATG4B inh – inhibitors of human ATG4B cysteine protease | Q9Y4P1 | ATG4B cleavage of LC3-PLA2, NBD-HPC fluorescence, 1 h | inhibition, % at 8.33 µM | actives 0.51% (n = 340,000) | AID 504462
Neddyl conf – cullin neddylation inhibition, confirmation. shares compounds with Neddyl block. TR-FRET cullin neddylation biochemical assay. calls only at 25 µM. actives 13% (n = 1,800);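 further: neddylation substrate is the cullin 1 ring ligase complex with SKP2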
* marks the source's active call; other numbers are inactive results. Unless noted, no stated cut-off is given here; in the data, active means inhibition above about 40%; inactive means the rest.

Results for Cc1ccc(CNC(=O)c2ccc(CS(=O)Cc3ccccc3Cl)o2)cc1 (centres undefined) ?
Neddyl block: -3; SUMO1-SIM PPI: 4; Rin1 Abl inh: -2; ATG4B inh: 4

How did O=c1[nH]nc(CNc2ccc(C(F)(F)F)cc2)c2ccccc12 do in these assays?
Neddyl block: -5; SUMO1-SIM PPI: 4; Rin1 Abl inh: -2; ATG4B inh: -4

How did COc1ccc(-c2cc(C(F)(F)F)nc(SCC(=O)N3CCOCC3)n2)cc1OC do in these assays?
Neddyl block: 43*; SUMO1-SIM PPI: -2; Rin1 Abl inh: 1; ATG4B inh: -6; Neddyl conf: inactive

Results for O=c1cc(CCl)[nH]c2nc3ccccc3n12 ?
Neddyl block: 42*; SUMO1-SIM PPI: 0; Rin1 Abl inh: 0; ATG4B inh: -3; Neddyl conf: inactive

What do the screens show for `COc1ccc(/C=C/C(=O)NCc2ccc3c(c2)OCO3)cc1OC`?
Neddyl block: 42*; SUMO1-SIM PPI: -10; Rin1 Abl inh: -1; ATG4B inh: 15; Neddyl conf: inactive

What do the screens show for `COc1cc(/C=C/C(=O)NCCN2CCOCC2)cc(OC)c1OC`?
Neddyl block: 44*; SUMO1-SIM PPI: -5; Rin1 Abl inh: 0; ATG4B inh: 1; Neddyl conf: inactive

Results for Cc1[nH]n2c(=O)c3c(nc2c1-c1ccccc1)CCC3 ?
Neddyl block: 36; SUMO1-SIM PPI: 1; Rin1 Abl inh: 1; ATG4B inh: 4

What do the screens show for `CCN1CCN(C(=O)c2cn(CCOC)c(=O)c3c2c2ccccc2n3C)CC1`?
Neddyl block: 49*; SUMO1-SIM PPI: -3; Rin1 Abl inh: -1; ATG4B inh: -1; Neddyl conf: inactive

How did CCCC(C(=O)NCCC(C)C)N(Cc1ccccc1)C(=O)c1snc(C(N)=O)c1N (centres undefined) do in these assays?
Neddyl block: 40*; SUMO1-SIM PPI: -6; Rin1 Abl inh: -5; ATG4B inh: 7; Neddyl conf: inactive

How did CCN1C(=O)CCN(C2CCCC2)c2nc(Nc3ccc(C(=O)NC4CCN(C)CC4)cc3OC)ncc21 do in these assays?
Neddyl block: 31*; SUMO1-SIM PPI: 7; Rin1 Abl inh: 6; ATG4B inh: 7; Neddyl conf: inactive

How did CCCCCc1c(-c2ccc(Br)cc2)ncn1CCc1ccccc1OC do in these assays?
Neddyl block: -12; SUMO1-SIM PPI: 1

Results for O=C(NCC1CCCCC1)c1ccc2nc([C@@H]3O[C@H](CO)[C@H](O)[C@H](O)[C@H]3O)[nH]c2c1 ?
Neddyl block: 0; SUMO1-SIM PPI: 1; Rin1 Abl inh: 3

How did COC(=O)C1=C(C)N(CCCC(=O)O)C(=O)NC1c1cc2c(cc1[N+](=O)[O-])OCO2 (centres undefined) do in these assays?
Neddyl block: 22; SUMO1-SIM PPI: 3; Rin1 Abl inh: 8; ATG4B inh: 4

What do the screens show for `CC(=O)Nc1cncc(-c2cccc(C(=O)N3CCOCC3)c2)n1`?
Neddyl block: 6; SUMO1-SIM PPI: -1; Rin1 Abl inh: -1

Results for CCCCC[C@H](C)N1C[C@H](COCc2ccccc2)Oc2cc(N3CCC[C@@H]3COC)ccc2S1(=O)=O ?
Neddyl block: -3; SUMO1-SIM PPI: 5

What do the screens show for `O=C(COC(=O)c1ccc(Cl)c(S(=O)(=O)N2CCOCC2)c1)Nc1ccc2[nH]c(=O)[nH]c2c1`?
Neddyl block: 14; SUMO1-SIM PPI: 84*; Rin1 Abl inh: 1; ATG4B inh: -3

How did COCC1CCN(C(=O)c2cc(COc3ccc(F)cc3Cl)on2)C1 (centres undefined) do in these assays?
Neddyl block: 3; SUMO1-SIM PPI: 2; Rin1 Abl inh: 4

Results for O=C(O)CCNc1cc(N2CCN(C(=O)c3ccco3)CC2)c2noc3c2c1C(=O)c1ccccc1-3 ?
Neddyl block: -17; SUMO1-SIM PPI: 50*; Rin1 Abl inh: -13; ATG4B inh: 22

Results for O=C(Nc1ccccc1)Nc1nnc(/C=C/c2ccccc2Cl)s1 ?
Neddyl block: 45*; SUMO1-SIM PPI: 0; Rin1 Abl inh: 1; ATG4B inh: -8; Neddyl conf: inactive

What do the screens show for `Cc1ccccc1CC(=O)Nc1ccc2c(C)cc(=O)oc2c1`?
Neddyl block: 44*; SUMO1-SIM PPI: 16; Rin1 Abl inh: 2; ATG4B inh: -6; Neddyl conf: inactive

What do the screens show for `COc1ccccc1/C=C/c1nc(S(=O)(=O)c2ccccc2)c(NCCN(C)C)o1`?
Neddyl block: 42*; SUMO1-SIM PPI: -16; Rin1 Abl inh: 0; ATG4B inh: -11

What do the screens show for `CN1CCCC1CCNc1ccc2c(=O)c3ccccc3oc2c1` (centres undefined)?
Neddyl block: 22; SUMO1-SIM PPI: -2; Rin1 Abl inh: -4; ATG4B inh: -3

Results for CC1(C(=O)NS(=O)(=O)c2cccc(F)c2)CCN1C(=O)Cc1ccccc1 (centres undefined) ?
Neddyl block: -8; SUMO1-SIM PPI: 2; Rin1 Abl inh: -6

Results for Nc1nc2n(n1)C(c1cccc(Br)c1)CC(c1ccc(F)cc1)N2 (centres undefined) ?
Neddyl block: 39*; SUMO1-SIM PPI: 6; Rin1 Abl inh: -4; ATG4B inh: 1; Neddyl conf: inactive

What do the screens show for `COc1ccccc1-c1ccc2nnc(SC)n2n1`?
Neddyl block: 43*; SUMO1-SIM PPI: -17; Rin1 Abl inh: -4; ATG4B inh: -11; Neddyl conf: inactive

How did Cc1ccc(O)c(/C=N/NC(=O)CN2CCCC2)c1 do in these assays?
Neddyl block: 46*; SUMO1-SIM PPI: -7; Rin1 Abl inh: -7; ATG4B inh: 0; Neddyl conf: inactive

Results for Cc1ccc(C(=O)NC(=S)NNC(=O)c2ccccc2)cc1 ?
Neddyl block: 0; SUMO1-SIM PPI: 6; Rin1 Abl inh: -1; ATG4B inh: 2

What do the screens show for `O=C(N/N=C/c1cn(Cc2ccccc2)c2ccccc12)c1cc(O)cc(O)c1`?
Neddyl block: 41*; SUMO1-SIM PPI: 10; Rin1 Abl inh: -2; ATG4B inh: 26; Neddyl conf: active

What do the screens show for `CCOC(=O)c1ccc(Cl)c(NC(=O)c2ccc(-c3ccccc3)cc2)c1`?
Neddyl block: 4; SUMO1-SIM PPI: -5; Rin1 Abl inh: 3; ATG4B inh: -2

Results for Cc1ccc2cc3cc(C(=O)NCc4ccco4)oc3nc2c1 ?
Neddyl block: 44*; SUMO1-SIM PPI: -11; Rin1 Abl inh: 0; ATG4B inh: 9; Neddyl conf: inactive

How did CCN(CC)Cc1c(O)ccc2c(-c3ccccc3)cc(=O)oc12 do in these assays?
Neddyl block: 42*; SUMO1-SIM PPI: -22; Rin1 Abl inh: 0; ATG4B inh: 6; Neddyl conf: inactive

How did COCCNC(=O)C[C@H]1C[C@H]2c3cc(NS(=O)(=O)c4ccc(F)cc4)ccc3O[C@H]2[C@H](CO)O1 do in these assays?
Neddyl block: -2; SUMO1-SIM PPI: -2; Rin1 Abl inh: 0

How did COc1ccc(/C=N\NC(=O)c2cc3c(ccc4ccccc43)o2)cc1O do in these assays?
Neddyl block: 45*; SUMO1-SIM PPI: 68*; Rin1 Abl inh: -5; ATG4B inh: -17; Neddyl conf: inactive
